Unmarked numbers belong to inactive results. Some of the results follow. Calls of active or inactive are those of the source.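 How the source made its calls, unless noted: active means inhibition above the mean plus 3 SD of solvent-only control wells, limit set per screening run (cut at about 16% in these data); inactive means the rest.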
Experiments:
[1] = suppression of KLF5 promoter-driven luciferase – DLD-1 cells, luminescence, confirmation (AID 1834;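 active means inhibition above a set limit taken from the earlier primary screen, cut at about 63% in these data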;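 further: 0% = DMSO wells and 100% = LY294002 at 200 µM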); details: DLD-1 KLF5 promoter firefly luciferase reporter, at 4 µM, hits give high values
[2] = IEC-6 intestinal cell killing – luminescence, triplicate, cytotoxicity control for KLF5 inhibitor project (AID 1905; in the data active means inhibition above about 23%;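 further: cells exposed to compounds for 48 hours before viability read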); details: IEC-6 rat intestinal cells, viability luminescence; at 4 µM; hits give high values
[3] = target: Insulin-degrading enzyme (Homo sapiens) (UniProt P14735); assay: cellular IDE Abeta-cleavage inhibition – fluorescence polarization, HEK cells, FAbetaB substrate, confirmation (AID 435028;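 active means mean inhibition across triplicate wells above the cutoff set by the earlier primary insulin-degrading enzyme screen, cut at about 16% in these data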;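 further: 0% = DMSO wells and 100% = 60 µM reference IDE inhibitor Ii1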); details: at 5.59 µM, hits give high values
[4] = HEK cell viability loss – luminescence, cytotoxicity control for IDE inhibitor project (AID 449730; in the data active means inhibition above about 22%;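 further: 0% = vehicle wells and 100% = reference cytotoxic drug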); details: HEK293 cytotoxicity, ATP luminescence; at 5.59 µM; hits give high values
[5] = reduced OD of T4-infected AddAB+ E. coli – absorbance, E. coli V3065, T4 phage, triplicate, AddAB inhibitor project, confirmation (AID 488942;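 active means mean inhibition above a set limit taken from the earlier primary screen, cut at about 13% in these data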;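 further: higher means less bacterial growth since AddAB block lets phage replicate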); details: E. coli V3065 expressing H. pylori AddAB, at 11.9 µM, hits give high values, T4 phage with gene 2 nonsense mutations
[6] = reduced OD of phage-infected RecBCD+ V66 E. coli – absorbance, mutant T4 phage, counter-screen for AddAB inhibitor project (AID 488955;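 active means mean inhibition above the mean of solvent-only control wells plus 3 SD, cut at about 4% in these data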;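 further: optical density read after an 18 h incubation at 37 °C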); details: OD growth, at 11.9 µM, hits give high values
[7] = bacterial growth inhibitors – absorbance, counter-screen for AddAB inhibitor project, confirmation (AID 488956; in the data active means inhibition above about 25%); details: bacterial viability, absorbance (AddAB counterscreen); at 11.9 µM; hits give high values
[8] = blockers of IL-6 STAT3 signaling – U3A cells, luciferase, luminescence, confirmation (AID 1265;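 active means inhibition above the hit cutoff computed for the primary STAT3 screen, cut at about 44% in these data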;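 further: 0% = IL-6 plus DMSO and 100% = IL-6 plus nifuroxazide control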); details: IL-6 STAT3 luciferase reporter, at 5.7 µM, hits give high values, cell line lacks STAT1
[9] = inhibition of TNF-alpha-driven NF-kB transcription – cell-based, HEK293T, luciferase, TNF-alpha stimulus, counter-screen for STAT3 inhibitor project, confirmation (AID 1308;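 active means inhibition above the mean of solvent-only control wells plus 3 SD, cutoff set per campaign, cut at about 13% in these data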;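 further: 0% = TNF-alpha with DMSO and 100% = TNF-alpha with MG high control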); details: HEK293T NF-kB luciferase reporter, TNF-alpha induced; at 5.7 µM; hits give high values
[10] = inhibition of STAT1-driven transcription – cell-based, NIH 3T3, luciferase luminescence, IFN-gamma, counter-screen for STAT3 inhibitor project, confirmation (AID 1317); details: NIH 3T3 STAT1-luciferase reporter, IFN-gamma induced, at 5.7 µM, hits give high values;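 further: 0% = DMSO with IFN-gamma and 100% = nifuroxazide control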
[11] = target: Neuropeptide Y receptor type 2 (Homo sapiens) (UniProt P49146); assay: human Y2 receptor positive modulation or activation – cell-based, confirmation (AID 1539; in the data active means activation above about 33%); details: cell-based NPY-Y2 potentiator/agonist assay; at 3.6 µM; hits give high values
Sequence of Neuropeptide Y receptor type 2 (Homo sapiens) (P49146 whole entry, looked up): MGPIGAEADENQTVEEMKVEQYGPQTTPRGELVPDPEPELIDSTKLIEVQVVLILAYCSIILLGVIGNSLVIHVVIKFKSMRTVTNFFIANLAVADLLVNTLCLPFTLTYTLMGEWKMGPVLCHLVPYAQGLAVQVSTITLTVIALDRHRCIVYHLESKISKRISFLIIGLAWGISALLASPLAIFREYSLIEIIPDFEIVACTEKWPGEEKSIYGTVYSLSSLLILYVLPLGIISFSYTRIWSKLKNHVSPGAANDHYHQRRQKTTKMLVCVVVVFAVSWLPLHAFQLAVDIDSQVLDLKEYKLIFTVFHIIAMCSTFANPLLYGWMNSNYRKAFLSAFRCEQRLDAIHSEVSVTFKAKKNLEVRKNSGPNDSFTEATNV

[12] = target: Neuropeptide Y receptor type 1 (Homo sapiens) (UniProt P25929); assay: human Y1 receptor positive modulation or activation – cell-based, fluorescence, counter-screen for NPY-Y2 potentiator project (AID 1651; in the data active means activation above about 45%;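 further: cells stimulated with submaximal NPY then isoproterenol with phosphodiesterase inhibitor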); details: Y1 HEK293-CNG cells, membrane potential fluorescence; at 3.6 µM; hits give high values
Sequence of Neuropeptide Y receptor type 1 (Homo sapiens) (P25929 whole entry, looked up): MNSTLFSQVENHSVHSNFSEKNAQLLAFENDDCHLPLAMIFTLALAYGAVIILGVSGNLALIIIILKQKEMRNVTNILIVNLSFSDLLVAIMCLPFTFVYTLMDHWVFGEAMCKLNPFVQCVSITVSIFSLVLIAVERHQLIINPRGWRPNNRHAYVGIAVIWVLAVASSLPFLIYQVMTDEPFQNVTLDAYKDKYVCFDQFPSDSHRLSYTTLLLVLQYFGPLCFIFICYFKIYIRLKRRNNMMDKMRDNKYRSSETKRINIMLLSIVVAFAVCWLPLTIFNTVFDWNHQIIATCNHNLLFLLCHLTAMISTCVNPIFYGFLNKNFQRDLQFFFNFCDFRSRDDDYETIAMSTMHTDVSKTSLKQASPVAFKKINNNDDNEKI

[13] = target: Neuropeptide Y receptor type 1 (Homo sapiens) (UniProt P25929); assay: human Y1 receptor agonism, CNGC membrane potential – cell-based, fluorescence, selectivity assay for NPY-Y2 potentiator project (AID 1702;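 active means activation above the mean of DMSO-only control wells plus 3 SD, cut at about 18% in these data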;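 further: cells stimulated with 1 µM isoproterenol plus the PDE inhibitor Ro 20-1724; 0% = isoproterenol with DMSO and no NPY and 100% = 40 nM NPY; Y1 agonists lower the membrane potential dye signal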); details: HEK293 Y1-CNGC, at 3.6 µM, hits give high values
[14] = blockers of isoproterenol-driven CNG channel signal – cell-based, HEK293-CNG parental, membrane potential fluorescence, counter-screen for NPY-Y2 potentiator project (AID 1703;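 active means inhibition above the control-well mean plus 3 SD of those wells, cut at about 22% in these data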;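 further: 0% = DMSO with isoproterenol and 100% = DMSO without isoproterenol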); details: isoproterenol cAMP, at 3.6 µM, hits give high values
[15] = target: Neuropeptide Y receptor type 2 (Homo sapiens) (UniProt P49146); assay: agonism at human Y2 receptor without NPY – cell-based, fluorescence, counter-screen for NPY-Y2 potentiator project (AID 1710;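 active means activation above the mean of solvent-only control wells plus 3 SD, cut at about 10% in these data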;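 further: cells stimulated by isoproterenol with no NPY added so direct agonism is tested; 0% = DMSO with isoproterenol alone and 100% = NPY at EC100 plus isoproterenol; agonism lowers probe fluorescence through less cAMP and CNG channel opening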); details: HEK293 Y2/CNGC cells, membrane potential fluorescence, agonist mode; at 3.6 µM; hits give high values
[16] = tested on: Fam108b (Abhd17b) serine hydrolase [Mus musculus]; assay: inhibition of Fam108b (Abhd17b) hydrolase – biochemical, fluorescence polarization, triplicate, counter-screen for RBBP9 inhibitor project, confirmation (AID 1978;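 active means inhibition above a limit from the primary screen, the mean over all compounds plus 3 SD, cut at about 19% in these data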;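 further: 0% = median of active Fam108b wells and 100% = catalytically dead S170A mutant; inhibitors free the probe so polarization falls as inhibition rises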); details: recombinant Fam108b, FP-Rh probe fluorescence polarization; at 9.51 µM; hits give high values
[17] = target: Protein phosphatase methylesterase 1 (Homo sapiens) (UniProt Q9Y570); assay: human PME-1 methylesterase inhibition confirmation – biochemical, fluorescence polarization, FP-Rh probe, triplicate (AID 2171;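 active means inhibition above the hit cutoff set in the earlier primary screen, cut at about 27% in these data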;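 further: 0% = enzyme with DMSO and 100% = wells lacking PME-1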); details: recombinant PME-1, FP-Rh probe fluorescence polarization; at 5.9 µM; hits give high values
Sequence of Protein phosphatase methylesterase 1 (Homo sapiens) (Q9Y570 whole entry, looked up): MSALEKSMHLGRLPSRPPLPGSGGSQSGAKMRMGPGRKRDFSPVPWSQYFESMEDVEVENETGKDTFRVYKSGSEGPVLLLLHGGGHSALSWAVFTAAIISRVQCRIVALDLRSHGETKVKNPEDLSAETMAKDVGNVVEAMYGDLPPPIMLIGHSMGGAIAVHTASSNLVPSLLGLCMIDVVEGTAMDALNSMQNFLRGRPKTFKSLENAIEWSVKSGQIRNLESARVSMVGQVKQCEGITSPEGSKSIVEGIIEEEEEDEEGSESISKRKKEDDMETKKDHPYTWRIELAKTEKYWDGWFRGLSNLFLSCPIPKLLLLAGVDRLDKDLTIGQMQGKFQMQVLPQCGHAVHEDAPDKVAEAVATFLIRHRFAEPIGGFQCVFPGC

[18] = target: Photoreceptor-specific nuclear receptor (Homo sapiens) (UniProt Q9Y5X4); assay: retest of NR2E3-NCOR disrupting agonists – cell-based, luminescence, CHO-S two-hybrid, confirmation (AID 624378;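 active means average inhibition above a cutoff equal to the mean inhibition of all tested compounds plus one SD, cut at about 70% in these data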;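 further: 0% = DMSO in NR2E3 cells and 100% = DMSO in cells lacking NR2E3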); details: CHO-S mammalian two-hybrid NR2E3-NCOR, luciferase luminescence; at 3.98 µM; hits give high values
Sequence of Photoreceptor-specific nuclear receptor (Homo sapiens) (Q9Y5X4 whole entry, looked up): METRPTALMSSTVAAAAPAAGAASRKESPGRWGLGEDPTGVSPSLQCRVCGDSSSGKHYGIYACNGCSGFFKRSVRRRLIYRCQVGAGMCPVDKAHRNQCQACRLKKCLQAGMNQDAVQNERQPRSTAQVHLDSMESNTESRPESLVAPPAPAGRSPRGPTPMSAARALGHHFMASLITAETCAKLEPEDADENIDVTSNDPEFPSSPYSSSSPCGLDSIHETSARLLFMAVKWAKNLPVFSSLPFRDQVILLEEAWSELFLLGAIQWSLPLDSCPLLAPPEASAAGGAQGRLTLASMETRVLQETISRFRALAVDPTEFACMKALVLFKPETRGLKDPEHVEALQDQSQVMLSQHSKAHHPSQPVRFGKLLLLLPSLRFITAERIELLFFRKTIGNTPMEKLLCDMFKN

[19] = reduced OD of V66 E. coli with T4 gene 2 phage – absorbance, RecBCD inhibitor project, confirmation (AID 651982;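 active means mean inhibition over triplicates exceeding the hit threshold derived in the original primary screen, cut at about 11% in these data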); details: E. coli V66 + T4 2- phage, growth OD; at 11.9 µM; hits give high values
[20] = bacterial growth inhibition – absorbance, high throughput, counter-screen for RecBCD inhibitor project (AID 651983; in the data active means inhibition above about 20%;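 further: E. coli strain V66 grown with compound alone and no phage infection; 0% = bacteria with DMSO vehicle only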); details: E. coli viability, absorbance (OD) growth; at 11.9 µM; hits give high values
[21] = reduced optical density, T4-challenged addAB+ bacteria – absorbance, E. coli V3065, T4 phage, counter-screen for RecBCD inhibitor project, confirmation (AID 651984;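 active means mean inhibition above the solvent-only control wells' mean plus 3 SD, cut at about 22% in these data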;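 further: higher means less bacterial growth from phage killing when AddAB is blocked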); details: E. coli expressing H. pylori AddAB + T4 phage, OD growth; at 11.9 µM; hits give high values; gene 2 mutant T4, recBCD-deleted host
[22] = target: Platelet-activating factor acetylhydrolase (Homo sapiens) (UniProt Q13093); assay: inhibition of plasma PAF acetylhydrolase – biochemical, fluorescence polarization, human, confirmation (AID 463230;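 active means mean inhibition of the triplicate above the hit cutoff set for the earlier primary screen, cut at about 25% in these data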;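 further: 0% = enzyme with DMSO and 100% = wells lacking pPAFAH enzyme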); details: recombinant pPAFAH, FP-Rh probe fluorescence polarization; at 3.39 µM; hits give high values
Sequence of Platelet-activating factor acetylhydrolase (Homo sapiens) (Q13093 whole entry, looked up, the tested form may be a part): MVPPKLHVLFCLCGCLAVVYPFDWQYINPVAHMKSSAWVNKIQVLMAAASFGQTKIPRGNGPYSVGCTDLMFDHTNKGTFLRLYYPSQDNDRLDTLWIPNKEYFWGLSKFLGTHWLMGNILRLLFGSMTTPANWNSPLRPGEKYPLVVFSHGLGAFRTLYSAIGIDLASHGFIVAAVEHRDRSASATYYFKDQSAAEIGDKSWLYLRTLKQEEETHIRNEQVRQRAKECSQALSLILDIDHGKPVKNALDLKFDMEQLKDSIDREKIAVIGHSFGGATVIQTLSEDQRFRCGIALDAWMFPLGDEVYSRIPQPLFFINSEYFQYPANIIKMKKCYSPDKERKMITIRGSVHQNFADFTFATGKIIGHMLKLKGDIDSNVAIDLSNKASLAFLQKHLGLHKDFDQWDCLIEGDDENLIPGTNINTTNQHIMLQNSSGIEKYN

[23] = target: Nuclear receptor coactivator 3 (Homo sapiens) (UniProt Q9Y6Q9); assay: NCOA3 GAL4-fusion reporter inhibition – cell-based, luminescence, quadruplicate, confirmation (AID 588792;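 active means mean inhibition over 43.08%, the solvent-only control mean plus 3 SD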;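 further: 0% = DMSO treated cells and 100% = gossypol at 36 µM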); details: HEK293 GAL4-SRC3 luciferase reporter, at 3.6 µM, hits give high values
[24] = tested on: transactivating tegument protein VP16 (Human herpesvirus 1), Gal4-VP16 luciferase reporter; assay: repression of VP16-driven luciferase reporter – cell-based, luminescence, high throughput, counter-screen for SRC3 inhibitor project (AID 588794; in the data active means inhibition above about 30%); details: mammalian cells, at 3.6 µM, hits give high values
[25] = target: Nuclear receptor coactivator 1 (Homo sapiens) (UniProt Q15788); assay: NCOA1 GAL4-fusion reporter inhibition – cell-based, luminescence, quadruplicate, confirmation (AID 588820;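 active means mean inhibition above 46.68%, the untreated control wells mean plus 3 SD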;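 further: 0% = DMSO wells and 100% = gossypol 36 µM treated wells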); details: HEK293 GAL4-SRC1 luciferase reporter, at 3.6 µM, hits give high values
Sequence of Nuclear receptor coactivator 1 (Homo sapiens) (Q15788 whole entry, looked up, the tested form may be a part): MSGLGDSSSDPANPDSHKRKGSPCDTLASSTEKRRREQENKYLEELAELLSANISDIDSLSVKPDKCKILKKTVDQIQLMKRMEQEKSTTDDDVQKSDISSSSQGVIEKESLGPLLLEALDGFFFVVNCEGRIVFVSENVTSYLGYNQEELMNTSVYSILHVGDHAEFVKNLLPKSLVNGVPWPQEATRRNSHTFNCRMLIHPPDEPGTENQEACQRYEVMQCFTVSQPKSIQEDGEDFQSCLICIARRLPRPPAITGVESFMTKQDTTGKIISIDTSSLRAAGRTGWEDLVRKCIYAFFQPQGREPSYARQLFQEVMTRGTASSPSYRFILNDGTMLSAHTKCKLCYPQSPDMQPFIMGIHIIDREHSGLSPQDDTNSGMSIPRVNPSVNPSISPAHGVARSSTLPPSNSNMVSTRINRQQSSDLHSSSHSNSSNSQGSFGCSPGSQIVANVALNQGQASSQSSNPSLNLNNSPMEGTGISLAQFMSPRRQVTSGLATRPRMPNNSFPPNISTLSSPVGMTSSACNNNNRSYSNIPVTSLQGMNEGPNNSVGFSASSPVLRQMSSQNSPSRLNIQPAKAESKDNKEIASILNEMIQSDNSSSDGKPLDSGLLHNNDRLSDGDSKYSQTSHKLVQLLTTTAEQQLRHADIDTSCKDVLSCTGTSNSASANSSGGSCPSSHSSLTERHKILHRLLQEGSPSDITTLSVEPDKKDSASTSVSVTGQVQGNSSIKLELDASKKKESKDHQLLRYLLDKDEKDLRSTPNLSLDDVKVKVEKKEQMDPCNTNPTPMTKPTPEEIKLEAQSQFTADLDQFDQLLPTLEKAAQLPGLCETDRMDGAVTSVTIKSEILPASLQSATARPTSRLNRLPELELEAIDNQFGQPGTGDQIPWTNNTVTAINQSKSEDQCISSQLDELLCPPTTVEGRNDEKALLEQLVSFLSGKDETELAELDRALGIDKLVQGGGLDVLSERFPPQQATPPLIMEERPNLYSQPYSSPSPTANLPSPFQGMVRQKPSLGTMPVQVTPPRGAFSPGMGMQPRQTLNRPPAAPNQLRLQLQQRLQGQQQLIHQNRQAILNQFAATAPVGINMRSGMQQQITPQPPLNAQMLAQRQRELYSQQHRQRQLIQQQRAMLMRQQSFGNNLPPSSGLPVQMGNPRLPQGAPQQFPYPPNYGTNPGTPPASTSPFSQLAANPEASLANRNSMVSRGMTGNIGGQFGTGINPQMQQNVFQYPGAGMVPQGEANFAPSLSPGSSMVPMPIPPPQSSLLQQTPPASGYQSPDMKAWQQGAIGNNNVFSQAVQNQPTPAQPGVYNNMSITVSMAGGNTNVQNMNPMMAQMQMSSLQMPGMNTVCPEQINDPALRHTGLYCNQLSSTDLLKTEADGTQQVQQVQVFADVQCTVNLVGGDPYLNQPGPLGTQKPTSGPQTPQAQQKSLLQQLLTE

[26] = repression of VP16-driven luciferase reporter – cell-based, luminescence, high throughput, counter-screen for SRC1 inhibitor project (AID 588824; in the data active means inhibition above about 25%); details: cell-based VP16 transactivation luciferase luminescence; at 3.6 µM; hits give high values
[27] = nonselective effects on VP16 transactivation – cell-based, luminescence, CHO-S, high throughput, counter-screen for NR2E3 agonist project, confirmation (AID 624379;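 active means mean inhibition above a cutoff equal to the average over all tested compounds plus one standard deviation, cut at about 70% in these data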;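 further: 0% = DMSO with VP16-transfected cells and 100% = DMSO with cells lacking VP16; higher means less reporter light so more repression of VP16 activity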); details: CHO-S GAL4-VP16 luciferase reporter, at 3.98 µM, hits give high values
[28] = StAR promoter reporter inhibitors, counter-screen for LRH-1 inverse agonist project, cell-based, luminescence, high throughput (AID 651611; in the data active means inhibition above about 28%); details: StAR promoter luciferase reporter counterscreen, at 3.6 µM, hits give high values
[29] = target: Nuclear receptor subfamily 5 group A member 2 (Homo sapiens) (UniProt O00482); assay: NR5A2 activity suppression in reporter cells – cell-based, luminescence, confirmation (AID 651613; in the data active means inhibition above about 42%;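 further: HEK293T cells co-transfected with LRH-1 and StAR promoter luciferase reporter; 0% = vehicle wells and 100% = parental cells lacking receptor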); details: cell-based LRH-1 luciferase reporter, inverse agonism; at 3.6 µM; hits give high values
Sequence of Nuclear receptor subfamily 5 group A member 2 (Homo sapiens) (O00482 whole entry, looked up): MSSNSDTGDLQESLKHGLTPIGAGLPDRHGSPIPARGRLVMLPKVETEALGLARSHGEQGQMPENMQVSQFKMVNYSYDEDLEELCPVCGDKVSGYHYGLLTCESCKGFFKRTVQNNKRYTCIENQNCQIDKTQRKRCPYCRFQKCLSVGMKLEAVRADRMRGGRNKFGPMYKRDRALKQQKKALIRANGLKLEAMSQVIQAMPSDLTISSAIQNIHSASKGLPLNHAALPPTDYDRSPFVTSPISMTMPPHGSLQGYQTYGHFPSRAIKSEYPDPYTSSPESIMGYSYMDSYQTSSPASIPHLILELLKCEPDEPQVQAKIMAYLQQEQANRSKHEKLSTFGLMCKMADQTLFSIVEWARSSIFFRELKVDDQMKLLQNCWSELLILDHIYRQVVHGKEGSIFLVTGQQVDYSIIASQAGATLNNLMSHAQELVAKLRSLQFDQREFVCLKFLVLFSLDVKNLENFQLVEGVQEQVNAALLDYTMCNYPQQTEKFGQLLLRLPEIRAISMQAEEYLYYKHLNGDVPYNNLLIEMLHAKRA

[30] = target: Steroidogenic factor 1 (Homo sapiens) (UniProt Q13285); assay: inverse agonism at SF1 nuclear receptor – cell-based, luminescence, high throughput, counter-screen for LRH-1 inverse agonist project (AID 651614; in the data active means inhibition above about 44%;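 further: cells cotransfected with StAR promoter reporter and SF1 expression vector; 0% = vehicle on cells with receptor and 100% = vehicle on cells lacking receptor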); details: cell-based SF1 luciferase reporter, at 3.6 µM, hits give high values
Sequence of Steroidogenic factor 1 (Homo sapiens) (Q13285 whole entry, looked up, the tested form may be a part): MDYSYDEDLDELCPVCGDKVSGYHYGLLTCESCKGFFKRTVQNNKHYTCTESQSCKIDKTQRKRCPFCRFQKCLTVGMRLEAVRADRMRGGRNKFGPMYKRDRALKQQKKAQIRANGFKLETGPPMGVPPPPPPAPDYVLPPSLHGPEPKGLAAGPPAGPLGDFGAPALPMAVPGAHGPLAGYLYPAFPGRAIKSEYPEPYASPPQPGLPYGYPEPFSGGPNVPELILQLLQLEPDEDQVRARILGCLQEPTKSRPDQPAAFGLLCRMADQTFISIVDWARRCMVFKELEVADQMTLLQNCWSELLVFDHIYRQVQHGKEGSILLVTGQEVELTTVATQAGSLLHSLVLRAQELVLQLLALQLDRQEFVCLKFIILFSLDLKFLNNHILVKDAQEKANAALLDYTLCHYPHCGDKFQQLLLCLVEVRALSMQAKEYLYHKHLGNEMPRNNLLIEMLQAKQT

[31] = compounds suppressing VP16-driven luciferase signal – cell-based, luminescence, high throughput, counter-screen for LRH-1 inverse agonist project (AID 651615; in the data active means inhibition above about 33%); details: Gal4-VP16 luciferase reporter cells, at 3.6 µM, hits give high values
[32] = VP16-driven transactivation reporter suppression – cell-based, luminescence, HEK293, counter-screen for COUP-TFII antagonist project (AID 687007; in the data active means inhibition above about 13%); details: HEK293 Gal4-VP16 luciferase reporter, at 8.5 µM, hits give high values
[33] = target: COUP transcription factor 2 (Homo sapiens) (UniProt P24468); assay: retest of COUP-TFII reporter suppressors – cell-based, luciferase reporter, HEK293, triplicate, confirmation (AID 687008;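 active means mean inhibition over three repeats above a set limit taken from the earlier primary screen, cut at about 38% in these data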;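 further: 100% = cells given the luciferase reporter alone without the COUP-TF2 vector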); details: HEK293 NGFI-A luciferase reporter, luminescence; at 8.5 µM; hits give high values
[34] = potentiators of IFN-gamma STAT1 reporter activity – cell-based, HTS, luciferase reporter, confirmation (AID 1262;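 active means activation above a set limit carried over from the earlier primary STAT1 screen, cut at about 140% in these data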;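 further: simple ratio to median IFN-gamma plus DMSO wells so 0% means no light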); details: NIH 3T3 STAT1-luciferase reporter, IFN-gamma potentiation, luminescence; at 5.7 µM; hits give high values; 100% = IFN-gamma EC80 alone, no compound
[35] = enhancement of NF-kB transcriptional signalling – cell-based, HEK293T, luciferase luminescence, TNF-alpha, counter-screen for STAT1 activator project (AID 1306;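 active means activation above the mean of solvent-only control wells plus 3 SD, set per campaign, cut at about 130% in these data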;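 further: TNF-alpha given at a submaximal dose yielding about 80% of full reporter signal; values are well signal over median control so 100% means no change and 0% no light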); details: HEK293T NF-kB luciferase reporter, TNF-alpha stimulated, at 5.7 µM, hits give high values, 100% = TNF-alpha with vehicle only
[36] = target: Signal transducer and activator of transcription 3 (Homo sapiens) (UniProt P40763); assay: enhancers of IL-6 STAT3 transcription – U3A cells, luciferase, luminescence, counter-screen for STAT1 activator project, confirmation (AID 1316;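 active means activation above the solvent-only control well mean plus 3 SD, set per plate batch, cut at about 110% in these data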;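 further: 0% = no luminescence and 100% = median IL-6 plus DMSO wells; higher means more STAT3 reporter activation so hits are non-selective activators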); details: U3A cells STAT3-luciferase reporter, IL-6, luminescence; at 5.7 µM; hits give high values; 100 = IL-6 alone, no compound effect; cells lack STAT1
[37] = tested on: DAF-12 nuclear receptor (Heterodera glycines), GAL4-LBD fusion; assay: hgDAF-12 GAL4 fusion reporter activation, retest – cell-based, luminescence, HEK293, GAL4-LBD fusion, confirmation (AID 743050;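 active means mean activation over triplicate wells above the hit cutoff derived from the earlier primary screen, cut at about 11% in these data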;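 further: 0% = DMSO low control and 100% = 2 mM sodium butyrate high control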); details: HEK293 GAL4-hgDAF12 luciferase reporter, agonist mode; at 6.8 µM; hits give high values; percent of butyrate response
[38] = target: Oxysterols receptor LXR-beta (Homo sapiens) (UniProt P55055); assay: nonspecific reporter activation via LXR – cell-based, luminescence, HEK293, H. glycines campaign, counter-screen for hgDAF-12 agonist project, confirmation (AID 743051;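 active means mean activation of the triplicate above a set limit carried over from the primary screen, none filed active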); details: HEK293 Gal4-LXR luciferase reporter, 24 h; at 6.8 µM; hits give high values
Sequence of Oxysterols receptor LXR-beta (Homo sapiens) (P55055 whole entry, looked up, the tested form may be a part): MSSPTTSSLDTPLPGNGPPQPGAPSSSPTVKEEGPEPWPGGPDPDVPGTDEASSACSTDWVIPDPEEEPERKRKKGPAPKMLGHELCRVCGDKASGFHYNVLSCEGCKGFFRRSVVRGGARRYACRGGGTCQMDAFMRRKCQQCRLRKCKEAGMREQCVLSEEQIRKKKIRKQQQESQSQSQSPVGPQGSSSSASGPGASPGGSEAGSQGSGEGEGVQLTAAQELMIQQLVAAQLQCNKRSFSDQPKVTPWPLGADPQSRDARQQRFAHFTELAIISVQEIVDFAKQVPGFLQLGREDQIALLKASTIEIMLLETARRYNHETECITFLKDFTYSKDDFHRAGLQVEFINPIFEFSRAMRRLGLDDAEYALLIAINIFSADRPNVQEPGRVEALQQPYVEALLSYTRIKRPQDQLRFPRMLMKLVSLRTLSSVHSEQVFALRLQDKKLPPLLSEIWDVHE

For `COc1ccc(CS(=O)/C(Cl)=C(/Cl)C(=O)Nc2ccc(OC)nc2)cc1` (stereo not drawn), the inhibition [1] was 97% (active) and the inhibition [2] was 63.7% (active).
With `CN1C(=O)/C(=C/C=C2\SCCN2C)OC1=S` the inhibition [3] was 86.5% (active) and the inhibition [4] was 9.01%.
For `CCn1c(/C=C/c2ccc([N+](=O)[O-])o2)nc2ccccc2c1=O`, the inhibition [5] was 92.8% (active), the inhibition [6] was 12.8% (active) and the inhibition [7] was 42.1% (active).
Compound `CCN(CC)c1ccc(/C=N/Nc2nc(C)cc(=O)[nH]2)cc1` has an inhibition [8] of 37.2%, an inhibition [9] of -2% and an inhibition [10] of -4.6%.
In the case of `Oc1c(Cl)cc(Cl)c(Cl)c1Cc1c(O)c(Cl)cc(Cl)c1Cl`, the inhibition [8] is reported as 46.3% (active), the inhibition [9] is reported as 20.9% (active) and the inhibition [10] is reported as 41% (active). For the same compound, the activation [11] was 24.1%, the activation [12] was 3.71% and the activation [13] was 14.9%. For the same compound, the inhibition [14] was 15.6%, the activation [15] was 24.1% (active) and the inhibition [1] was 88% (active). The inhibition [2] was 31.1% (active), the inhibition [16] was 47.1% (active) and the inhibition [17] was 10.2%. The inhibition [18] was 98.9% (active), the inhibition [19] was 11.6% (active) and the inhibition [20] was 11.5%. It also gave an inhibition [21] of 2.09%.
For `CCN1/C(=C\c2ccc3ccccc3[n+]2CC)Sc2cc(C)ccc21`, the inhibition [8] was 86.2% (active), the inhibition [9] was 33.4% (active) and the inhibition [10] was 19% (active). For the same compound, the inhibition [22] was 2.61%, the inhibition [5] was 34.1% (active) and the inhibition [6] was 5.58% (active). The inhibition [7] was 16.1%, the inhibition [23] was 35.8% and the inhibition [24] was 70.5% (active). For the same compound, the inhibition [25] was 32.7%, the inhibition [26] was 67.9% (active) and the inhibition [18] was 98.3% (active). The inhibition [27] was 87.5% (active), the inhibition [28] was 59.5% (active) and the inhibition [29] was 107% (active). For the same compound, the inhibition [30] was 86.4% (active), the inhibition [31] was 83.4% (active) and the inhibition [32] was 10.8%. The inhibition [33] was 66.5% (active).
In the case of `O=C(Nc1cccnc1)c1noc2c1CCCCC2`, the inhibition [8] is reported as 16.7%, the inhibition [9] is reported as -24.9% and the inhibition [10] is reported as -46.6%.
For `COc1ccc(C2Nc3ccccc3C(=O)N2c2ccc(Cl)cc2)cc1Cn1cc([N+](=O)[O-])cn1` (stereo not drawn), the activation (% of control) [34] was 151% (active), the activation (% of control) [35] was 112% and the activation (% of control) [36] was 120% (active). For the same compound, the activation [37] was 10.6% (active) and the activation [38] was 0.5%.
In the case of `CCSc1nnc(NC(=O)c2ccc(C)cc2)s1`, the inhibition [8] is reported as 21.2%, the inhibition [9] is reported as -24.2% and the inhibition [10] is reported as -63%. The activation [11] was -4.89%, the activation [12] was -0.65% and the activation [13] was -1.02%. For the same compound, the inhibition [14] was -0.46%, the activation [15] was -10.9% and the activation [37] was 17.3% (active). It also gave an activation [38] of 0.93%.

— PubChem BioAssay
